ADAM10 inh – human ADAM10 inhibitors, primary screen, biochemical, QFRET, HTS | inhibition, % at 7 µM | AID 720582, 2013 | Disintegrin and metalloproteinase domain-containing protein 10 (Homo sapiens), O14672 | 370,000 tested, 0.62% active | recombinant ADAM10, EDANS/DABCYL FRET peptide cleavage, 3 h;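 active = inhibition above a per-campaign cutoff equal to the mean of compounds falling between control-based bounds plus 3 SD, cut at about 20% in these data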
GC-A act – GC-A stimulated cGMP production enhancers – HEK293 GC-A cells, cGMP TR-FRET, EC30 ANP, primary screen | Atrial natriuretic peptide receptor 1 (Homo sapiens), P16066 | activation, % at 10 µM | 0% at EC30 ANP, 100% saturating ANP | 370,000 tested, 0.14% active; in the data active = activation above about 40%
Target sequence (P16066 whole entry, looked up): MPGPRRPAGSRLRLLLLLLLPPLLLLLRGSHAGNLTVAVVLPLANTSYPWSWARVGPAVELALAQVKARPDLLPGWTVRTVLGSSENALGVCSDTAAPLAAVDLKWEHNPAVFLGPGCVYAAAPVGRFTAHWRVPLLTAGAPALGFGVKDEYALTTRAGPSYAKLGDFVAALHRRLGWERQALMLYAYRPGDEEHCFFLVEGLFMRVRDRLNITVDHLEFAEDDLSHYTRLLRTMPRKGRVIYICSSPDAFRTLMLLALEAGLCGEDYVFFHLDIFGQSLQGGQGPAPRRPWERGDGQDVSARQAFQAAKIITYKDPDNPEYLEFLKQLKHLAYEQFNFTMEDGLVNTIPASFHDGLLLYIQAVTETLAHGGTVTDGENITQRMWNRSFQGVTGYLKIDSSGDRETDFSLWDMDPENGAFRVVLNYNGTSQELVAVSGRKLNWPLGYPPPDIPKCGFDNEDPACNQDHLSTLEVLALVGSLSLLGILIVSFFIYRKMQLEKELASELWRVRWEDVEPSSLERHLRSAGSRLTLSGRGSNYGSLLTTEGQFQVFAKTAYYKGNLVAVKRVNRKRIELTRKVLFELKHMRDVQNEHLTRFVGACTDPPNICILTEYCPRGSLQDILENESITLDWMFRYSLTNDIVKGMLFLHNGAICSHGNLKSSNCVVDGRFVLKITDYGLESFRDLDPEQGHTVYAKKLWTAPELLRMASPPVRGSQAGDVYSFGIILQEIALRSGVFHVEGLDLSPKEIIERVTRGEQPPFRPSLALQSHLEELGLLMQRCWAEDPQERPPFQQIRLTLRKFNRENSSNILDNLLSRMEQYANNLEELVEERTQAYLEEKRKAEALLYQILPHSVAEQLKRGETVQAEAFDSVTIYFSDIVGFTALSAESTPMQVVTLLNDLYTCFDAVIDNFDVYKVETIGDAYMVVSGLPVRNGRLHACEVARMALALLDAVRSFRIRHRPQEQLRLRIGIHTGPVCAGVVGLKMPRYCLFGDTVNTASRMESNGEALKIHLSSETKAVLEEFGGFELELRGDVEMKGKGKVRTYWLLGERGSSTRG
ADAM17 inh – ADAM17 inhibitors, primary screen, biochemical, QFRET; inhibition, % at 6.95 µM; AID 720648, 2013; Disintegrin and metalloproteinase domain-containing protein 17 (Homo sapiens), P78536; recombinant ADAM17, EDANS/DABCYL FRET peptide cleavage; 370,000 tested, 0.83% active;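 active = inhibition above the mean of compounds lying between control limits plus 3 SD, set per campaign, cut at about 8.5% in these data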
GC-B act – human GC-B receptor activators, primary screen, HEK293 GC-B cells, cGMP TR-FRET, EC30 CNP | activation, % at 10 µM | 370,000 tested, 0.11% active | 0% at EC30 CNP, 100% saturating CNP;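 active = activation at 10 µM reaching about 35% in either raw or pattern-adjusted values, limit read from the data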
ADAM10 ctr – ADAM10 inhibitors, counter-screen for ADAM17 exosite inhibitor project, biochemical, FRET, human ADAM10; shares compounds with ADAM17 inh; recombinant ADAM10, EDANS/DABCYL FRET peptide cleavage, 3 h; inhibition, % at 6.95 µM; 2,900 tested, 47% active; AID 743256, 2014;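 active = mean inhibition over the triplicate runs exceeds the activity threshold set in the earlier primary screen, cut at about 20% in these data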
ADAM17 confirm – ADAM17 inhibitors, hit retest, confirmation, biochemical, QFRET peptide cleavage; shares compounds with ADAM17 inh; recombinant ADAM17, EDANS/DABCYL QFRET peptide cleavage; inhibition, % at 6.95 µM; 2,900 tested, 65% active;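 active = mean inhibition across replicates above the hit cutoff set in the primary screen, cut at about 8.5% in these data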
A number is an active result; - = inactive; . = no result shown. In the library only some 1.3% were active in any assay of this set; here they are far more common.

SMILES	ADAM10 inh	GC-A act	ADAM17 inh	GC-B act	ADAM10 ctr	ADAM17 confirm
O=C(NC1CC1)c1ccc2c(c1)C1C3CCC(C3)C1C(c1ccccc1)N2 (centres undefined)	-	-	9.6	-	-	9.4
CN1C2=N[C@H](c3cccc(C(F)(F)F)c3)CC(=O)N2/C(=C\c2ccccc2)[C@H]1c1ccccc1	-	-	-	-	.	.
COc1ccc(-c2cc(C3CCN(c4ccc(C(C)=O)cc4[N+](=O)[O-])CC3)[nH]n2)cc1	33	-	13	-	32	19
COc1cccc(NC2c3ccccc3C(=O)N2Cc2ccccc2Cl)c1 (centres undefined)	-	-	11.7	-	-	10.8
O=C(NCc1cc(Cl)cc(Cl)c1)c1ccc2nc([C@@H]3O[C@H](CO)[C@H](O)[C@H](O)[C@H]3O)[nH]c2c1	-	-	-	-	.	.
COc1ccc(-c2cn[nH]c2-c2ccc(OCc3ccc([N+](=O)[O-])cc3)cc2O)cc1OC	-	-	9.8	-	25	14
COc1ccccc1/C=C/C1C(C(=O)OCC(C)C)=C(C)N=C2SCCC(=O)N21 (centres undefined)	-	-	11	-	-	12
Cn1cc(C2(c3c[nH]c4ccccc34)CCN(C(=O)OC(C)(C)C)CC2)c2ccccc21	-	-	11.1	-	-	-
CC1(C(=O)Nc2cccc(C(F)(F)F)c2)Cc2c(-c3cccc(C(F)(F)F)c3)ccnc2O1 (centres undefined)	-	-	-	-	.	.
COc1cc(SC)ccc1C(=O)NCCOc1ccc(C)c(C)c1	-	-	8.8	-	-	11.9
CCn1cc(CN2CCC(C(=O)Nc3ccc(Oc4ccccc4F)cc3)CC2)cn1	-	-	-	-	.	.
Cc1nc(C(=O)N2CCC(C)(C(=O)NS(=O)(=O)C3CC3)C2)c(C)o1 (centres undefined)	-	-	-	-	.	.
Cc1ccccc1NC(=O)Cc1c[nH]c2ccccc12	-	-	-	-	.	.
CN1C(=O)C(C)(C)c2cc(S(=O)(=O)N3CCCC(C(=O)Nc4ccc(Cl)cc4)C3)ccc21 (centres undefined)	-	-	-	-	.	.
CNC(=O)CC1C(=O)N(c2ccc(Cl)cc2)C(=S)N1CCc1ccc(OC)c(OC)c1 (centres undefined)	-	-	8.7	-	-	-
COc1ccc(N2C(=O)CC(Sc3nnnn3-c3ccc(F)cc3)C2=O)cc1 (centres undefined)	-	-	-	-	.	.
Cc1ccc(S(=O)(=O)N(C)CC(=O)NNC(=O)Cc2ccccc2F)cc1	-	-	11.3	-	-	10.6
CC(C)(C)OC(=O)C[C@@H]1C/C=C\C[C@H](CC(=O)N[C@H](CO)Cc2ccccc2)C(=O)N2CCC[C@H]2COC1=O	-	-	9.2	-	-	11.0
CCOc1ccc(/C=N/Nc2nc(C)cs2)c(O)c1	-	-	-	-	.	.
CN(CC(=O)Nc1ccc(Cl)c(C(F)(F)F)c1)C(=O)c1ccc(OCC2CCCO2)cc1 (centres undefined)	-	-	8.7	-	25	9.7
Cc1cccc(-c2cccc3c4c([nH]c23)[C@@H]2C[C@H](N(C)C(=O)Nc3ccccc3C)[C@H]([C@H](C)O)CN2CC4)c1	-	-	-	-	.	.
CCOC(=O)C1CCC(C(=O)OCC)N1c1ccc(C=O)cc1 (centres undefined)	-	-	-	-	.	.
COc1ccc(Cl)cc1NC(=S)NCc1ccccn1	-	-	8.7	-	-	-
Cc1ccc(C)c(OCCC(=O)OCC(=O)Nc2cccc(S(=O)(=O)N3CCCC3)c2)c1	-	-	8.8	-	24.6	12.6
COCCNC(=S)N1C[C@H]2CON(C)[C@H]2C[C@H]1c1ccccc1Br	-	-	9.4	-	-	-
SMILES	ADAM10 inh	GC-A act	ADAM17 inh	GC-B act	ADAM10 ctr	ADAM17 confirm
CC(C)c1cccc(-c2csc(C(O)c3ccc(F)cc3)n2)c1 (centres undefined)	-	-	-	-	.	.
O=C(CSC1CC(=O)N(CCc2ccccc2)C1=O)Nc1cccc(Cl)c1 (centres undefined)	-	-	-	-	.	.
O=[N+]([O-])c1cccc(-c2c(-c3ccccc3)ncc3ccc(F)cc23)c1	-	-	10.7	-	-	-
O=C1NC[C@H](Cc2ccc(O)cc2)N(C[C@@H]2CCCN2C[C@H](Cc2ccc(O)cc2)N2C[C@H](Cc3ccccc3)N(CCc3ccccc3)C(=O)C2=O)C1=O	-	-	10	-	-	-
Cc1ccc(S(=O)(=O)N2CCCCC2CCNC(=O)C(=O)NCc2cccnc2)cc1 (centres undefined)	-	-	-	-	.	.
CSc1ccccc1NC(=O)COc1nsnc1N1CCOCC1	-	-	-	-	.	.
COc1ccc(NC(=O)COc2ccccc2Cc2ccccc2)cc1S(N)(=O)=O	-	-	10.5	-	-	-
COc1ccc(NC(=O)c2nc(C)c(C3(C)CC(c4cccnc4)=NO3)s2)cc1 (centres undefined)	-	-	10.7	-	-	10.4
CC(=O)Nc1ccc(S(=O)(=O)N(C)CC(=O)OC(C)C(=O)N(C)C2CCCCC2)cc1 (centres undefined)	-	-	-	-	.	.
Cc1nc2ccc(S(=O)(=O)NCC(=O)NCc3ccc4c(c3)OCO4)cc2s1	-	-	11.0	-	-	14.5
O=C(OCc1cnc(Cl)s1)c1cccc(Cl)c1Cl	-	-	9.0	-	-	12
O=c1oc2ccc(NS(=O)(=O)c3cccc4cccnc34)cc2s1	-	-	11.8	-	-	-
Cn1cc([N+](=O)[O-])c(C(=O)Nc2cc(Oc3ccccc3)cc([N+](=O)[O-])c2)n1	-	-	-	-	.	.
CC(=O)OC12CCCN(C1)/C(=C/c1cccnc1)C2 (centres undefined)	-	-	-	-	.	.
O=C(CCCN1C(=O)/C(=C/c2ccccc2Cl)SC1=S)NNC(=O)c1ccccc1	-	-	-	-	.	.
CC(C)[C@H]1COCCS(=O)(=O)N1Cc1ccccc1-c1cccc2c1oc1ccccc12	-	-	11.4	-	-	-
O=C(NCCC1CCCCN1S(=O)(=O)c1ccccc1)C(=O)Nc1ccc(F)cc1 (centres undefined)	-	-	9.7	-	-	-
